These results are taken from ChEMBL document CHEMBL1961873, “Compounds: GSK PKIS; Assays: Nanosyn kinase panel” (2012).

In experiment [1] the target is Sphingosine kinase 1 (Homo sapiens) (UniProt Q9NYA1). Particulars: at 1 µM.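 Note: mean SPHK1 inhibition value reported from the GSK PKIS kinase panel screen.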
Experiment [2] has as its target T1, Sphingosine kinase 2 (Homo sapiens) (UniProt Q9NRA0).
T1 sequence (whole entry): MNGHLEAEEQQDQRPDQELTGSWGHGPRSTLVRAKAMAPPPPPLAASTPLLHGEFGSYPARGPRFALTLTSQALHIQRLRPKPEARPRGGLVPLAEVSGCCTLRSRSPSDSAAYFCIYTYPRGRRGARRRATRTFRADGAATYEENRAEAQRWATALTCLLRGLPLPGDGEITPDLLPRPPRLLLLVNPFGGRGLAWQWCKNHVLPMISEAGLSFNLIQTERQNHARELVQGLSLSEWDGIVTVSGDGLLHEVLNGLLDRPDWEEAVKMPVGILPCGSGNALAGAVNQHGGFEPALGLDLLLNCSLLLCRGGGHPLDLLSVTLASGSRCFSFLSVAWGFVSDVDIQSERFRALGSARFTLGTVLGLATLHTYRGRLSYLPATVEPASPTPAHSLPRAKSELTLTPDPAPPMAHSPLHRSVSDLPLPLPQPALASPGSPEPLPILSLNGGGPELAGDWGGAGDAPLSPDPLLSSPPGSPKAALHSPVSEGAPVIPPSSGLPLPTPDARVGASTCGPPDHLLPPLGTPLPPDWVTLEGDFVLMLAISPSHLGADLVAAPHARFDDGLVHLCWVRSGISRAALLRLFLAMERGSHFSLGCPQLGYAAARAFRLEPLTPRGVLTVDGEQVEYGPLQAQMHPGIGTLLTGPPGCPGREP
The settings on record: at 0.1 µM.

The target in experiment [3] is T1, Sphingosine kinase 2 (Homo sapiens). Particulars: at 1 µM.
The target of experiment [4] is Casein kinase II subunit alpha (Homo sapiens) (UniProt P68400). The settings on record: at 0.1 µM.
Sequence of Casein kinase II subunit alpha (Homo sapiens) (P68400 whole entry, looked up): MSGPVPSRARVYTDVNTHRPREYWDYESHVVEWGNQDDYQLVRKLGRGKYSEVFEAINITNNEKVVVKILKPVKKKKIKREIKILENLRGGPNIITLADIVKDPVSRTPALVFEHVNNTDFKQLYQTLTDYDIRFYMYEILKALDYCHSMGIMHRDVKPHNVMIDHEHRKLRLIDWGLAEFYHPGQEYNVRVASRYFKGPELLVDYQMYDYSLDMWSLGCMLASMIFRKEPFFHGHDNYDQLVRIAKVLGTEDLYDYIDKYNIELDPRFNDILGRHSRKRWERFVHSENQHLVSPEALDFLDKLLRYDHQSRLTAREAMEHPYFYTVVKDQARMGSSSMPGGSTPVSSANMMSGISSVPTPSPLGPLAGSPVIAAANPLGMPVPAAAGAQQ
Experiment [5] has the same target. The settings on record: at 1 µM.
Experiment [6] addresses T2, Inhibitor of nuclear factor kappa-B kinase subunit alpha (Homo sapiens) (UniProt O15111).
T2 sequence (whole entry): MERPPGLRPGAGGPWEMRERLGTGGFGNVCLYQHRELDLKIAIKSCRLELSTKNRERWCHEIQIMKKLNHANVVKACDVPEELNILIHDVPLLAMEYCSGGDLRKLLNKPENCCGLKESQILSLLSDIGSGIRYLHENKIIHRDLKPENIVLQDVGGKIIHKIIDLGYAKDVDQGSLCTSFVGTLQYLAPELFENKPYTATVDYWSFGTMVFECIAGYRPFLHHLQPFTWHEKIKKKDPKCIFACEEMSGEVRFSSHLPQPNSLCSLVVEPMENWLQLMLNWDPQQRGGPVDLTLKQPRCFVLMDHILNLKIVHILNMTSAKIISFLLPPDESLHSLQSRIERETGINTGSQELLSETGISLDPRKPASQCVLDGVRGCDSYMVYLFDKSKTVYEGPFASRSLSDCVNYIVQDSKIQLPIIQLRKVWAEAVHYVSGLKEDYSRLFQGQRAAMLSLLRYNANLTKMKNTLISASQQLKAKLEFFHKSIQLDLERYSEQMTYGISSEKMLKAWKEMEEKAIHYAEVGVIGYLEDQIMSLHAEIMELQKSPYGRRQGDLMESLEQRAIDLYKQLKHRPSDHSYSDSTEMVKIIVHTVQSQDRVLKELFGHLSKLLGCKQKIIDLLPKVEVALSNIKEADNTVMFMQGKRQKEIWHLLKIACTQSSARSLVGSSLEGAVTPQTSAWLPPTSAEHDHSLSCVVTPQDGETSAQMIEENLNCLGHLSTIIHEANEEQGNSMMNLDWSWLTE
Particulars: at 0.1 µM.

Experiment [7] has as its target T2, Inhibitor of nuclear factor kappa-B kinase subunit alpha (Homo sapiens). Particulars: at 1 µM.
In experiment [8] the target is T3, Inhibitor of nuclear factor kappa-B kinase subunit beta (Homo sapiens) (UniProt O14920).
T3 sequence (whole entry): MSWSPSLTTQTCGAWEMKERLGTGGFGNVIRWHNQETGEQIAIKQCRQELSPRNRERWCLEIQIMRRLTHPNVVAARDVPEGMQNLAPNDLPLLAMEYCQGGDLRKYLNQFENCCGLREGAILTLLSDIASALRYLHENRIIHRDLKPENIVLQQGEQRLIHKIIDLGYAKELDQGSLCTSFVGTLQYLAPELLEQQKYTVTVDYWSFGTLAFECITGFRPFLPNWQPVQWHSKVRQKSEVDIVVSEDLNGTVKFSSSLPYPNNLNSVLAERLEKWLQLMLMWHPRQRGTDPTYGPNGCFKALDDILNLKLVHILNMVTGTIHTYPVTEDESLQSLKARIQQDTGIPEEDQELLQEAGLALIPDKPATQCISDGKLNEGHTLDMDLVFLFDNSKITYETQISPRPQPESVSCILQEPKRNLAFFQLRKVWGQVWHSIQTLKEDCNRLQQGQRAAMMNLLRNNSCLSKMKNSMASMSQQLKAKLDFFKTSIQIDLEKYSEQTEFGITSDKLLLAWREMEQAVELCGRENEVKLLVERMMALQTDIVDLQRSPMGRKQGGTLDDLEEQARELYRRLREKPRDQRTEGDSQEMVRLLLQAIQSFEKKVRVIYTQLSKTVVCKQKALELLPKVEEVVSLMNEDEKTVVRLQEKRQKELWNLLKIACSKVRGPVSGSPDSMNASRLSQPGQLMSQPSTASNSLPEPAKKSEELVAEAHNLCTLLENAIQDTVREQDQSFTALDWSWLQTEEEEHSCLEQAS
Particulars: at 0.1 µM.

Experiment [9] addresses T3, Inhibitor of nuclear factor kappa-B kinase subunit beta (Homo sapiens). The settings on record: at 1 µM.
Experiment [10] concerns the target T4, Inhibitor of nuclear factor kappa-B kinase subunit epsilon (Homo sapiens) (UniProt Q14164).
T4 sequence (whole entry): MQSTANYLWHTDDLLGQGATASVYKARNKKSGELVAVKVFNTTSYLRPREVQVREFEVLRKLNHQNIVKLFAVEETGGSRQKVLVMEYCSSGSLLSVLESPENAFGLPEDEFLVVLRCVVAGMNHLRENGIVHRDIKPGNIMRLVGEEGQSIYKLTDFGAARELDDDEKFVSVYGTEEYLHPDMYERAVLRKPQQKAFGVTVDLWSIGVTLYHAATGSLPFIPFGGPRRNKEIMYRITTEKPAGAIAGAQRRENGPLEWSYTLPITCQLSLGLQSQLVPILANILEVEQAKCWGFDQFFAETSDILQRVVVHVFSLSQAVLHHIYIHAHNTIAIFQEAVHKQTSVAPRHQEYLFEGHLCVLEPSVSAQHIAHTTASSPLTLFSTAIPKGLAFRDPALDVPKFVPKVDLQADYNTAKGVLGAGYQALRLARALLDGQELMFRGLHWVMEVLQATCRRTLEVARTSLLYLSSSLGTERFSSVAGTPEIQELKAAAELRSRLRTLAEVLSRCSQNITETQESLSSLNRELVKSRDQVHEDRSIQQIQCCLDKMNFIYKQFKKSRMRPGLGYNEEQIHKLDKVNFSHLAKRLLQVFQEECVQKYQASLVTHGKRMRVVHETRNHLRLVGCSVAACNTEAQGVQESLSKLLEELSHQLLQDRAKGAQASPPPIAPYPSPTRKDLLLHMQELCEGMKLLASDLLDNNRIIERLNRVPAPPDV
The settings on record: at 0.1 µM.

For experiment [11], the target named is T4, Inhibitor of nuclear factor kappa-B kinase subunit epsilon (Homo sapiens). The settings on record: at 1 µM.
Experiment [12] deals with T5, Serine/threonine-protein kinase Nek1 (Homo sapiens) (UniProt Q96PY6).
T5 sequence (whole entry): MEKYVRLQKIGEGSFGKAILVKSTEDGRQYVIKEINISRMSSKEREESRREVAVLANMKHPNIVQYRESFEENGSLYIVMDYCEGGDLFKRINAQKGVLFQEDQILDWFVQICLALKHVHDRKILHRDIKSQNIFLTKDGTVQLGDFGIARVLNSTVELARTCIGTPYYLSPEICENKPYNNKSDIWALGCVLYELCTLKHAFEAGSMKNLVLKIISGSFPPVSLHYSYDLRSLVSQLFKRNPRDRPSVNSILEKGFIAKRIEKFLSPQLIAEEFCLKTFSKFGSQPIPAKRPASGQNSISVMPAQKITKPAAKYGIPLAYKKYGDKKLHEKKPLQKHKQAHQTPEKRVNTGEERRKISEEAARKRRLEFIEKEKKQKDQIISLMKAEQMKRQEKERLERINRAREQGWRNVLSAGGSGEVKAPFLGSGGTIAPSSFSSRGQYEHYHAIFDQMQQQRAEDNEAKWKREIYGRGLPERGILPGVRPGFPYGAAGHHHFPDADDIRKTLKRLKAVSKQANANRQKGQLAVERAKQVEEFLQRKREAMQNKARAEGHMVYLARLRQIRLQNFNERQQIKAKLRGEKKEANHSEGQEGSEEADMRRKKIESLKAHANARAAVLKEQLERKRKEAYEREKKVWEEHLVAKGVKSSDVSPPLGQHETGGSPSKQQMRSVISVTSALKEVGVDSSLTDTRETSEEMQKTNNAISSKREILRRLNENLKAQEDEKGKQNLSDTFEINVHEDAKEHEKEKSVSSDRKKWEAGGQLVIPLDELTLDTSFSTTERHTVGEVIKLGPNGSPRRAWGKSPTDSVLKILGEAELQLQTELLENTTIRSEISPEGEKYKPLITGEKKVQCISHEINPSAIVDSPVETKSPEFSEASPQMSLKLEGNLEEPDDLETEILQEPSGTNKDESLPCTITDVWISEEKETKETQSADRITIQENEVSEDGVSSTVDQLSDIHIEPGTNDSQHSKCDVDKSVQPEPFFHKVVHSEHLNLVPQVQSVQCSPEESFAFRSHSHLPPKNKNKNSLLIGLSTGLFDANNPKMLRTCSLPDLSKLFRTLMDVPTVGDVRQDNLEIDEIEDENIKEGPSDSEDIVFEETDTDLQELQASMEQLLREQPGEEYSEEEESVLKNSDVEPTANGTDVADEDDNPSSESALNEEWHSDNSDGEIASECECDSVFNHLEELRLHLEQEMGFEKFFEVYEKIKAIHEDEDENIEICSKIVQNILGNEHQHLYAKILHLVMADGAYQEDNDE
The settings on record: at 0.1 µM.

For experiment [13], the target named is T5, Serine/threonine-protein kinase Nek1 (Homo sapiens). The settings on record: at 1 µM.
The target of experiment [14] is T6, Serine/threonine-protein kinase Nek2 (Homo sapiens) (UniProt P51955).
T6 sequence (whole entry): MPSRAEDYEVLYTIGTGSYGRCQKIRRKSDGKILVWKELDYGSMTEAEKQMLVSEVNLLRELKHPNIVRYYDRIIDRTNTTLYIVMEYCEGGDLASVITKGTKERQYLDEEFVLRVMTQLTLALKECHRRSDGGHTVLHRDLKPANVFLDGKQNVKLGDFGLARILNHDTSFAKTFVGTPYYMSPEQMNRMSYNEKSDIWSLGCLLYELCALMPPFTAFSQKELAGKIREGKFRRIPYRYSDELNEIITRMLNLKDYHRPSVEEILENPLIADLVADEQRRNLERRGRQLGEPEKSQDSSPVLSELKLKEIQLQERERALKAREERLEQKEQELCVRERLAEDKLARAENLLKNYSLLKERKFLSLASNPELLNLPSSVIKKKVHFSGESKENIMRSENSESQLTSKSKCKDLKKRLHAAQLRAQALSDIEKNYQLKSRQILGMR
Particulars: at 0.1 µM.

In experiment [15] the target is T6, Serine/threonine-protein kinase Nek2 (Homo sapiens). Particulars: at 1 µM.
The target of experiment [16] is Serine/threonine-protein kinase Nek6 (Homo sapiens) (UniProt Q9HC98). Particulars: at 0.1 µM.
Sequence of Serine/threonine-protein kinase Nek6 (Homo sapiens) (Q9HC98 whole entry): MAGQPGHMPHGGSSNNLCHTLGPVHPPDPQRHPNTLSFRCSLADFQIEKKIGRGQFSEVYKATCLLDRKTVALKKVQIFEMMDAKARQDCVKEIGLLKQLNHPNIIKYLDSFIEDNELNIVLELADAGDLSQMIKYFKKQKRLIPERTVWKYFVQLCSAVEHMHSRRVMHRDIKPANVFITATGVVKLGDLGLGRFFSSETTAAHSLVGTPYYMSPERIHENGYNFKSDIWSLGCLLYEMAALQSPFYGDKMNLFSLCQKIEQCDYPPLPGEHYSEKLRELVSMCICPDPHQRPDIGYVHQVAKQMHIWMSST
The target is the same in experiment [17]. Particulars: at 1 µM.
The target in experiment [18] is Serine/threonine-protein kinase Nek7 (Homo sapiens) (UniProt Q8TDX7). The settings on record: at 0.1 µM.
Sequence of Serine/threonine-protein kinase Nek7 (Homo sapiens) (Q8TDX7 whole entry, looked up): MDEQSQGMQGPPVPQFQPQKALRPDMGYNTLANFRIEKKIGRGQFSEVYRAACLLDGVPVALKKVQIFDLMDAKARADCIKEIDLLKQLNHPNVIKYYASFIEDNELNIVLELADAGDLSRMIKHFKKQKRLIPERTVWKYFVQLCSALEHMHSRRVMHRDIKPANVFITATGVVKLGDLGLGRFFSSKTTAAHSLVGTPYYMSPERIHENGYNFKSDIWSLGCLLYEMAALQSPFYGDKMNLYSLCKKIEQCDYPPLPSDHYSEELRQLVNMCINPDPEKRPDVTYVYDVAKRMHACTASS
For experiment [19] the target is unchanged. Particulars: at 1 µM.
For experiment [20], the target named is T7, Serine/threonine-protein kinase Nek9 (Homo sapiens) (UniProt Q8TD19).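 Note: reported value is the mean percent inhibition of NEK9.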
T7 sequence (whole entry): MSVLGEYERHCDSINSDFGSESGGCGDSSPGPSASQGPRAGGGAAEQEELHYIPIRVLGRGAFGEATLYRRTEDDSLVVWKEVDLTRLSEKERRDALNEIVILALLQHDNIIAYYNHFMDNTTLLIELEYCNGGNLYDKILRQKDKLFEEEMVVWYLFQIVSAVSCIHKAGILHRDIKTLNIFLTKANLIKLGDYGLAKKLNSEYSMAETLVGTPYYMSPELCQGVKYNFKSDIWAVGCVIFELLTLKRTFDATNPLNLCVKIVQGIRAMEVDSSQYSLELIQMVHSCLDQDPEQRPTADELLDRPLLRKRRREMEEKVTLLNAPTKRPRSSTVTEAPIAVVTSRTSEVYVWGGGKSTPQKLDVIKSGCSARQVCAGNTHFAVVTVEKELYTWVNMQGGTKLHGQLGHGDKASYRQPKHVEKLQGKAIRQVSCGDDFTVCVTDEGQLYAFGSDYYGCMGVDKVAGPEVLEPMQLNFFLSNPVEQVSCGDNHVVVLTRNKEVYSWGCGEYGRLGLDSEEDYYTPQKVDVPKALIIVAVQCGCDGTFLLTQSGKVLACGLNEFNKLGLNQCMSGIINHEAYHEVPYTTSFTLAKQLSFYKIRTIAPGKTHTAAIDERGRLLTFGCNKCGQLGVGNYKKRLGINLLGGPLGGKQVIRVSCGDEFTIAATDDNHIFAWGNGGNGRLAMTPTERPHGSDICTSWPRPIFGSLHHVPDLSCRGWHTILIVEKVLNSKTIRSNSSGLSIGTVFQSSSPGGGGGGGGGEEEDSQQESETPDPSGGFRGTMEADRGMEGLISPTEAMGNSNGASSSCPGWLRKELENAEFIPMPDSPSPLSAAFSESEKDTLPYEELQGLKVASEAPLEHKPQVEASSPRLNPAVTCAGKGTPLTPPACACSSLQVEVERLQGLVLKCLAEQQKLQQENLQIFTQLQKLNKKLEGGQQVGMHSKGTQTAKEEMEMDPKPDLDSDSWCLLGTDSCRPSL
The settings on record: at 0.1 µM.

Each structure is given as a SMILES string.

Sequence of Sphingosine kinase 1 (Homo sapiens) (Q9NYA1 whole entry): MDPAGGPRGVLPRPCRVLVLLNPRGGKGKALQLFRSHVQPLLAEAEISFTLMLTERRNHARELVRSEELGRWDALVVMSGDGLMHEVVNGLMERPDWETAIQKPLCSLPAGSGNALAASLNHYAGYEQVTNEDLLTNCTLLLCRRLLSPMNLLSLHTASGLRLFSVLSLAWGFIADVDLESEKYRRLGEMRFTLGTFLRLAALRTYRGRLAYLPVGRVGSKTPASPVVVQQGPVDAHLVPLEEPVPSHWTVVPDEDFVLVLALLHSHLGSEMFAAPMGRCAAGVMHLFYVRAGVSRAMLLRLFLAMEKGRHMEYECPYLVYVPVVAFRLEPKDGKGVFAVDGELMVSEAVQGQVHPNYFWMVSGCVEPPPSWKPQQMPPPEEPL

Regarding `COc1ccc(Nc2ncc(-c3ccccc3)o2)cc1OC`, the inhibition was 2.47% in experiment [1]; -0.42% in [2]; -0.4% in experiment [3]; 1.03% in experiment [4]; 6.83% in experiment [5]; 5.31% in experiment [6]. For the same compound, the inhibition in experiment [7] stood at 3.86%; in experiment [8], 3.33%; in experiment [9] it was 4.83%; in experiment [10], 2.76%; in experiment [11], 4.37%; in [12] it was 0.52%. For the same compound, the inhibition was 5.19% in [13]; 0.8% in experiment [14]; 2.25% in experiment [15]; 0.31% in experiment [16]; -2.42% in [17]; 1.23% in [18]. The inhibition was 0.83% in experiment [19] and -0.52% in experiment [20].
